Assay results taken from PubChem BioAssay (Tox21).
“And” between values parts separate entries of the source, which are not always exact repeats. Equal values may be shown once. Records with an inconclusive call do not appear. More than one record can exist for a structure, and the calls need not agree. The source made the active and inactive calls. Unless noted, calls follow the shape of the dose curve; as a rule, active = well fitted curve in the direction sought with a large enough effect in the repeat runs; inconclusive = weak or mixed curves; inactive = no such curve, though single readings can be large; an effect the other way counts as inactive or inconclusive.

How the values were obtained:
[1] = target: Luciferin 4-monooxygenase (Photinus pyralis) (UniProt P08659); assay: qHTS assay to identify small molecule inhibitors of firefly luciferase (AID 1224835); also: nearly all actives have a fitted effect of over 25% in size; also: potency is read from the fitted curve at half-maximal effect
How it was run: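 Inhibition of purified Photinus luciferase is measured by luminescence. Substrate levels (D-luciferin, ATP) sit at their KM values. Each compound is tested in a concentration series.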

[2] = qHTS assay to identify small molecule agonists of the constitutive androstane receptor (CAR) signaling pathway - cell viability counter screen (AID 1224836); also: nearly all actives have a fitted effect of over 45% in size
How it was run: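 HepG2 cells stably carrying hCAR and a CYP2B6-2.2kb reporter; 15-concentration compounds plus PK11195 (final 0.75 uM), 23 hr at 37 C/5% CO2. Viability read by CellTiter-Fluor fluorescence.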

[3] = qHTS assay to identify small molecule antagonists of the constitutive androstane receptor (CAR) signaling pathway - cell viability counter screen (AID 1224837); also: nearly all actives have a fitted effect of over 45% in size
How it was run: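 Fluorescence from CellTiter-Fluor served as the viability signal. Human hepatoma HepG2 cells stably bearing hCAR and CYP2B6-2.2kb received compound plus CITCO (50 nM final) for 23 hr.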

[4] = target: Nuclear receptor subfamily 1 group I member 3 (Homo sapiens) (UniProt Q14994); assay: qHTS assay to identify small molecule antagonists of the constitutive androstane receptor (CAR) signaling pathway (AID 1224838);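 also: HepG2 cells stably expressing hCAR with CYP2B6 luciferase reporter stimulated by CITCO; nearly all actives have a fitted effect of over 40% in size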
How it was run: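 Quantitative HTS in double-stable HepG2-CYP2B6-hCAR cells. After 4 h plating, cells get compound (15 concentrations) and CITCO at 50 nM final, incubate 24 h at 37 C, then ONE-Glo luminescence is read.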

[5] = target: Nuclear receptor subfamily 1 group I member 3 (Homo sapiens) (UniProt Q14994); assay: qHTS assay to identify small molecule agonists of the constitutive androstane receptor (CAR) signaling pathway (AID 1224839); also: nearly all actives have a fitted effect of over 15% in size; also: potency is read from the fitted curve at half-maximal effect;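 as to activation: HepG2 cells stably carrying human CAR and a CYP2B6 luciferase reporter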
How it was run: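 HepG2 cells stably co-transfected with hCAR and a CYP2B6-2.2kb luciferase reporter; compounds at 15 concentrations with 0.75 uM PK11195 present. After 24 hr at 37 C, luciferase read by ONE-Glo luminescence.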

[6] = qHTS assay to identify small molecule antagonists of the estrogen related receptor signaling pathway with the pleiotropic PPARgamma coactivator (PGC) from Tox21 10K library - cell viability counter screen (AID 1224840; active = well fitted cell-killing curve with a large enough effect in the repeat runs, not every such curve was filed as active; also: nearly all actives have a fitted effect of over 40% in size)
How it was run: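 Compounds in DMSO, alongside positive and negative controls, were pinned onto PGC/ERR cells (2,000 per well). Exposure lasted 17.5 hours at 37 C, followed by a 30-minute CellTiter-Fluor incubation and fluorescence reading.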

[7] = target: Thyrotropin receptor (Homo sapiens) (UniProt P16473); assay: qHTS assay to identify small molecule agonists of the thyroid stimulating hormone receptor (TSHR) signaling pathway (AID 1224843; calls by dose curve; also: nearly all actives have a fitted effect of over 45% in size; also: potency is read from the fitted curve at half-maximal effect)
How it was run: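 Screening of the Tox21 10K collection used HEK293 cells engineered with TSHR at 800 cells per well. After a 30-min room-temperature compound exposure, HTRF cAMP reagents were added and fluorescence recorded 1 h later.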

[8] = qHTS assay to identify small molecule agonists of the hypoxia (HIF-1) signaling pathway - cell viability counter screen (AID 1224844; calls by dose curve; also: nearly all actives have a fitted effect of over 50% in size)
How it was run: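 Luminescent ATP content (CellTiter-Glo, 30 min, room temperature) served as the viability measure in HRE-bla ME-180 cells exposed to compounds for 17 hrs in low-serum medium (0.5% dialyzed FBS).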

[9] = qHTS assay to identify small molecule agonists of H2AX (AID 1224845; active = well fitted activation curve with a large enough effect in the signal ratio in the repeat runs, not every such curve was filed as active; the % refers to the signal ratio)
How it was run: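 Phospho-H2AX Ser139 measured by HTRF (ex 320 nm; em 665 and 620 nm) after 24 hr antibody incubation. Compounds, 15 concentrations, 0.76% DMSO, were applied to CHO-K1 cells for 3hr at 37C before lysis.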

[10] = qHTS assay to identify small molecule agonists of H2AX - cell viability counter screen (AID 1224847; calls by dose curve;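 also: wild-type CHO-K1 cells; top concentration of the series differs between compounds; nearly all actives have a fitted effect of over 30% in size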)
How it was run: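 CHO-K1 cells plated overnight at 37C, then exposed 3 h at 37C to compounds at 15 concentrations (0.76% DMSO final). Viability by CellTiter-Glo luminescence after 30 min at room temperature.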

[11] = qHTS RealTime-Glo MT Cell Viability Assay in HepG2 cells - 24 hour (AID 1224867); also: nearly all actives have a fitted effect of over 50% in size
How it was run: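 Viability was tracked continuously by NanoLuc luminescence from prosubstrate reduced by living HepG2 cells, at successive time points over 40 h of compound exposure. Cells with reagent were preincubated 5 h at 37 °C before compound addition.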

[12] = qHTS RealTime-Glo MT Cell Viability Assay in HEK293 cells - 32 hour (AID 1224868); also: nearly all actives have a fitted effect of over 50% in size; also: potency is read from the fitted curve at half-maximal effect
How it was run: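 Viability tracked continuously by luminescence as live cells reduce a prosubstrate for NanoLuc; HEK293 cells preincubated 5 h, compound-treated at 37 C, and read at 0, 8, 16, 24, 32 and 40 h.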

[13] = A CellTox Green Cytotoxicity Assay to monitor cytotoxicity in HEK293 cells - 0 hour (AID 1224869); also: nearly all actives have a fitted effect of over 50% in size
How it was run: (§1)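 Each value comes from one timepoint of a single continuous run in which HEK293 cells with CellTox Green were exposed to compound for up to 40 h at 37 C, dye fluorescence rising with cell death.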

[14] = qHTS RealTime-Glo MT Cell Viability Assay in HepG2 cells - 40 hour (AID 1224870); also: nearly all actives have a fitted effect of over 50% in size
How it was run: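 Real-time viability: cells seeded at 600 per well together with NanoLuc and cell-permeant prosubstrate, compounds added after 5 h incubation. Luminescence tracked at 0, 8, 16, 24, 32 and 40 h of exposure.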

[15] = A CellTox Green Cytotoxicity Assay to monitor cytotoxicity in HEK293 cells - 40 hour (AID 1224871); also: nearly all actives have a fitted effect of over 45% in size
How it was run: as §1

[16] = qHTS assay to identify small molecule antagonists of the estrogen related receptor signaling pathway with the pleiotropic PPARgamma coactivator (PGC) from Tox21 10K library (AID 1224841; call rule not given here; also: potency is read from the fitted curve at half-maximal effect)
How it was run: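 Compound exposure ran 18 hours at 37 C in PGC/ERR cells (2,000/well) that had first rested 6 hours in a 37 C/5% CO2 incubator. Luciferase activity was then detected with One-Glo after a 30-minute room-temperature step.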

[17] = qHTS assay to identify small molecule agonists of the estrogen related receptor signaling pathway with the pleiotropic PPARgamma coactivator (PGC) from Tox21 10K library (AID 1224842); also: nearly all actives have a fitted effect of over 15% in size
How it was run: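 Luminescence from One-Glo (30 min, room temperature) measured after PGC/ERR cells had 18 h at 37 C with pinned compound (23 nL in DMSO). Cells had been seeded at 2,000 per well and pre-incubated 6 h.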

[18] = qHTS assay to identify small molecule antagonists of the estrogen related receptor (ERR) signaling pathway from Tox21 library (AID 1224848); also: nearly all actives have a fitted effect of over 50% in size; also: potency is read from the fitted curve at half-maximal effect
How it was run: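 Antagonist-mode screen of the Tox21 10K library in an NTP-provided ERR reporter cell line; 18 h compound exposure at 37 C, luminescence measured with ONE-Glo.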

[19] = qHTS assay to identify small molecule agonists of the estrogen related receptor (ERR) signaling pathway from Tox21 library (AID 1224849; calls by dose curve; also: nearly all actives have a fitted effect of over 15% in size); conditions: ERR reporter cell line, ONE-Glo luciferase, 18 h
How it was run: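 We plated ERR reporter cells, waited 6 h, added compounds in DMSO by pin tool and incubated them 18 h at 37 C. ONE-Glo was then added and luminescence read after 30 min.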

[20] = qHTS assay to identify small molecule agonists of the hypoxia (HIF-1) signaling pathway (AID 1224846; active = well fitted activation curve with a large enough effect in the signal ratio in the repeat runs, not every such curve was filed as active; the % refers to the signal ratio)
How it was run: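 Measured by blue/green FRET after loading CCF4-AM: beta-lactamase expressed from a hypoxia response element in ME-180 cells. Test agents were delivered in DMSO and left 17 hrs; cells had been plated 5 hrs earlier in low-serum (0.5% dialyzed FBS) medium.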
% is scaled to controls: 0 for no effect and ±100 for the full control effect.

Thyrotropin receptor (Homo sapiens), sequence (P16473 whole entry, looked up): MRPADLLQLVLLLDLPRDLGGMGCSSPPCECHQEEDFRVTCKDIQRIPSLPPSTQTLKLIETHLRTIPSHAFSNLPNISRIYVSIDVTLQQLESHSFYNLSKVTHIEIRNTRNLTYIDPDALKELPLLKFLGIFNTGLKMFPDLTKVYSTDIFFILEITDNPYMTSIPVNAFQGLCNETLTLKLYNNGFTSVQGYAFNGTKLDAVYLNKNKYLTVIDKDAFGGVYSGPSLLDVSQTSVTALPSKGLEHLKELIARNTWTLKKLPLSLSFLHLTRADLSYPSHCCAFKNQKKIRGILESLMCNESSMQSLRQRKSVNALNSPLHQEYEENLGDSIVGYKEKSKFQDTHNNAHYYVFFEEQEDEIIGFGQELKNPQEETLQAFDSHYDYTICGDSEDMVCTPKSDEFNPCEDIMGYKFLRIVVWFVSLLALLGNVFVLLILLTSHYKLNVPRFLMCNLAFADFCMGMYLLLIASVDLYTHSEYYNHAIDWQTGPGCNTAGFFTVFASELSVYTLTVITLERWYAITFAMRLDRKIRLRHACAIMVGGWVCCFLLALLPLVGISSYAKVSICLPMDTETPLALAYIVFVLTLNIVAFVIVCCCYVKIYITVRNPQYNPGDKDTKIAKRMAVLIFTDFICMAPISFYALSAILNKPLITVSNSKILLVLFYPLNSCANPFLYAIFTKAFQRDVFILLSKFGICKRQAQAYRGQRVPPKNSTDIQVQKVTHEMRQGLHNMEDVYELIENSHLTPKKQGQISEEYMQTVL
Luciferin 4-monooxygenase (Photinus pyralis), sequence (P08659 whole entry, looked up): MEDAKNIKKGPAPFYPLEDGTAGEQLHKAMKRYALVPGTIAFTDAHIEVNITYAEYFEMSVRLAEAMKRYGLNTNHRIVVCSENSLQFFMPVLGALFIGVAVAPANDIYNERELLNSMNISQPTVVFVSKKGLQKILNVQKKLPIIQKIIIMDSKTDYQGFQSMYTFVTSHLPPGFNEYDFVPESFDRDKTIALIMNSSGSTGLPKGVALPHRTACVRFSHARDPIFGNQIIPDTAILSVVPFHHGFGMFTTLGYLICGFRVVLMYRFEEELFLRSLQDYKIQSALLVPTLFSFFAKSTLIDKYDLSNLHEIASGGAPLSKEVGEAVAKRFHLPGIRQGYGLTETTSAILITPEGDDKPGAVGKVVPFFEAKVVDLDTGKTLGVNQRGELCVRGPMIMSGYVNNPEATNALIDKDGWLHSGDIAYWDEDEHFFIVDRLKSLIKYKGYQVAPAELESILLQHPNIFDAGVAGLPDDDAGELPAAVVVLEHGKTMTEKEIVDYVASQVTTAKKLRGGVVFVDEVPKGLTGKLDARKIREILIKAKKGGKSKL
Nuclear receptor subfamily 1 group I member 3 (Homo sapiens), sequence (Q14994 whole entry, looked up): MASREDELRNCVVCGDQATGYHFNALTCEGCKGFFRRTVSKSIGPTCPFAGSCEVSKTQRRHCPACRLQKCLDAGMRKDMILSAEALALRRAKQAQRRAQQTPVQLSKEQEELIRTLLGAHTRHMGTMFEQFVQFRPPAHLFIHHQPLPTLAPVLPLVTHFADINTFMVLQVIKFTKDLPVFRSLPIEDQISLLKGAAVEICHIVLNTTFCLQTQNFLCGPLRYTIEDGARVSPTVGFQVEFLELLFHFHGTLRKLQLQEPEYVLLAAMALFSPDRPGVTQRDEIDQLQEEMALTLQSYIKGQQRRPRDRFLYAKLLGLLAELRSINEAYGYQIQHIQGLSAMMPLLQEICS

CC(C)(C)CC(C)(C)c1ccc(O)c(-n2nc3ccccc3n2)c1
inactive: Potency [1] | Potency [2] | Potency [3] | Potency [4] | Potency [6] | Potency [8] | Potency [9] | Potency [10] | outcome [11] | Potency [13] | outcome [14] | Potency [15]
49.7 µM (active) and inactive: Potency [12]
27.7 µM (active) and inactive: Potency [5]
active: Potency [7] 27.7 µM and 15.4 µM

Cc1c(N(C)C)c(=O)n(-c2ccccc2)n1C
inactive: Potency [1] | Potency [2] | Potency [3] | Potency [4] | Potency [5] | Potency [6] | Potency [7] | Potency [8] | Potency [9] | outcome [11] | Potency [12] | Potency [13] | outcome [14] | Potency [15]

COC(=O)c1ccc(C=O)cc1
inactive: Potency [1] | Potency [2] | Potency [3] | Potency [4] | Potency [5] | Potency [6] | Potency [16] | Potency [17] | Potency [8] | Potency [9] | Potency [18] | activity change, positive = activation ([19]; at 92.4 µM (top of the series)) -0.881% | outcome [11] | Potency [12] | Potency [13] | outcome [14] | Potency [15]

Cc1c(N(C)CS(=O)(=O)O)c(=O)n(-c2ccccc2)n1C
inactive: Potency [1] | Potency [2] | Potency [3] | Potency [4] | Potency [5] | Potency [6] | Potency [7] | Potency [8] | Potency [9] | Potency [10] | outcome [11] | Potency [12] | Potency [13] | outcome [14] | Potency [15]

NC(=O)c1ccc([N+](=O)[O-])cc1Cl
inactive: Potency [1] | Potency [2] | Potency [3] | Potency [4] | Potency [5] | Potency [6] | Potency [8] | Potency [9] | outcome [20] | outcome [11] | Potency [12] | Potency [13] | outcome [14] | Potency [15]

CN(C)C=O
inactive: Potency [1] | Potency [2] | Potency [3] | Potency [4] | Potency [5] | Potency [6] | Potency [16] | Potency [17] | Potency [7] | Potency [8] | Potency [9] | Potency [18] | activity change, positive = activation ([19]; at 92.4 µM (top of the series)) 7.34% and 6.88% | outcome [11] | Potency [12] | Potency [13] | outcome [14] | Potency [15]

O=C(O)CN(CC(=O)O)CC(=O)O
inactive: Potency [1] | Potency [2] | Potency [3] | Potency [4] | Potency [5] | Potency [6] | Potency [16] | Potency [17] | Potency [8] | Potency [9] | outcome [20] | Potency [18] | activity change, positive = activation ([19]; at 92.4 µM (top of the series)) 0.123% and 2.89% | outcome [11] | Potency [12] | Potency [13] | outcome [14] | Potency [15]

OCCCc1ccccc1
inactive: Potency [1] | Potency [2] | Potency [3] | Potency [4] | Potency [5] | Potency [6] | Potency [16] | Potency [17] | Potency [7] | Potency [8] | Potency [9] | Potency [10] | Potency [18] | activity change, positive = activation ([19]; at 42.5 µM (top of the series)) -1.08% | activity change, positive = activation ([19]; at 92.4 µM (top of the series)) 4.65% | outcome [11] | Potency [12] | Potency [13] | outcome [14] | Potency [15]

C[C@]12CC[C@@H]3c4ccc(O)cc4C[C@@H](CCCCCCCCCS(=O)CCCC(F)(F)C(F)(F)F)[C@H]3[C@@H]1CC[C@@H]2O (stereo partly drawn)
inactive: Potency [1] | Potency [2] | Potency [3] | Potency [4] | Potency [5] | Potency [6] | Potency [17] | Potency [7] | Potency [8] | Potency [9] | Potency [10] | activity change, positive = activation ([19]; at 42.5 µM (top of the series)) -35% and -33.1% | activity change, positive = activation ([19]; at 92.4 µM (top of the series)) -37.7% | outcome [11] | Potency [13] | outcome [14] | Potency [15]
active: Potency [16] 19.3 µM and 6.39 µM | Potency [18] 6.85 µM and 5.7 µM and 5.96 µM | Potency [12] 43.6 µM

O=C1CCCCCN1
inactive: Potency [1] | Potency [2] | Potency [3] | Potency [4] | Potency [5] | Potency [6] | Potency [16] | Potency [17] | Potency [7] | Potency [8] | Potency [9] | Potency [10] | Potency [18] | activity change, positive = activation ([19]; at 92.4 µM (top of the series)) 0.0496% and -0.16% | outcome [11] | Potency [12] | Potency [13] | outcome [14] | Potency [15]

C=CCOC(=O)CC(C)C
inactive: Potency [1] | Potency [2] | Potency [3] | Potency [4] | Potency [5] | Potency [6] | Potency [16] | Potency [17] | Potency [8] | Potency [9] | Potency [10] | Potency [18] | activity change, positive = activation ([19]; at 92.4 µM (top of the series)) 8.22% and 2.25% | outcome [11] | Potency [12] | Potency [13] | outcome [14] | Potency [15]

O=C1OC(c2ccc(O)cc2)(c2ccc(O)cc2)c2ccccc21
active: Potency [5] 60.7 µM and 8.63 µM and 4.73 µM
inactive: Potency [1] | Potency [2] | Potency [3] | Potency [4] | Potency [6] | Potency [7] | Potency [8] | Potency [9] | Potency [10] | outcome [11] | Potency [12] | Potency [13] | outcome [14] | Potency [15]

CCCCC/C(C=O)=C\c1ccccc1
inactive: Potency [1] | Potency [2] | Potency [3] | Potency [4] | Potency [5] | Potency [6] | Potency [7] | Potency [8] | Potency [9] | Potency [10] | outcome [11] | Potency [12] | Potency [13] | outcome [14] | Potency [15]

N[C@@H](Cc1c[nH]c2ccc(O)cc12)C(=O)O
34.6 µM (active) and inactive: Potency [1]
inactive: Potency [2] | Potency [3] | Potency [4] | Potency [5] | Potency [6] | Potency [8] | Potency [9] | outcome [20] | Potency [10] | outcome [11] | Potency [12] | Potency [13] | outcome [14] | Potency [15]
